Data: PubChem BioAssay (Tox21)
Values joined by “and” are separate entries in the source; they are usually repeats but may differ in a detail not shown here. Equal values may be shown once. Records with an inconclusive call do not appear. A structure can be active in one record and inactive in another. Active and inactive are the calls of the source. Unless noted, calls come from the whole dose curve; as a rule, active = well fitted curve in the direction sought with a large enough effect in the repeat runs; inconclusive = weak or mixed curves; inactive = no such curve, though single readings can be large; an effect the other way counts as inactive or inconclusive.

What was measured:
[1] = molecular target: Retinoic acid receptor RXR-alpha (Homo sapiens) (UniProt P19793); assay: qHTS assay to identify small molecule agonists of the RXR signaling pathway (AID 1159527; calls by dose curve; note: nearly all actives have a fitted effect of over 35% in size; note: potency is the fitted concentration of half-maximal effect)
Retinoic acid receptor RXR-alpha (Homo sapiens), sequence (P19793 whole entry, looked up): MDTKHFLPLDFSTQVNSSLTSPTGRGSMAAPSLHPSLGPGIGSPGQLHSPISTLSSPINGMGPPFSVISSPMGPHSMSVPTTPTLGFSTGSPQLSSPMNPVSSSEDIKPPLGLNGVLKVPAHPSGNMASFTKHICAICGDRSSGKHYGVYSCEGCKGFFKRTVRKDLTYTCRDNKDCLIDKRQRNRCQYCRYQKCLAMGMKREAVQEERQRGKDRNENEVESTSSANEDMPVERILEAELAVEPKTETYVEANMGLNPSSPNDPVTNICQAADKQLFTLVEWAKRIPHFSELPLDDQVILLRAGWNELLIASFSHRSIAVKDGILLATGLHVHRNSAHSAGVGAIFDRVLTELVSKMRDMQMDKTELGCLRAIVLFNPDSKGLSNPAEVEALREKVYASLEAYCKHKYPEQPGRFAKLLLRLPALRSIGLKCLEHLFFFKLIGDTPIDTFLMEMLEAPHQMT
Outline: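 Agonist mode; 9-cis retinoic acid positive control. HEK 293T UAS-bla reporter cells, 2% charcoal-stripped FBS, 16 hr compound exposure at 37 C/5% CO2. LiveBLAzer B/G FRET substrate 2 hr RT; ex 405, em 460/530 nm.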

[2] = qHTS assay to identify small molecule agonists of the RXR signaling pathway - cell viability counter screen (AID 1159529); note: nearly all actives have a fitted effect of over 50% in size; note: potency is the fitted concentration of half-maximal effect
Outline: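 Luminescence from CellTiter-Glo (30 min, RT) measured viability in the same wells as the beta-lactamase reporter readout. Cells: GeneBLAzer RXR-alpha HEK 293T, 2% charcoal-stripped FBS. Compound exposure 16 hr, 37 C.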

[3] = qHTS assay to identify small molecule antagonists of the retinoid acid receptor (RAR) signaling pathway - cell viability counter screen (AID 1159551); note: nearly all actives have a fitted effect of over 35% in size; note: potency is the fitted concentration of half-maximal effect
Outline: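 Cytotoxicity counter screen in C3RL4 cells: 6 h compound exposure with 1 uM retinol (final), viability from cellular ATP by luminescence.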

[4] = qHTS assay to identify small molecule antagonists of the retinoic acid receptor (RAR) signaling pathway (AID 1159552; note: nearly all actives have a fitted effect of over 50% in size; note: potency is the fitted concentration of half-maximal effect)
Outline: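 Luminescence from a RARE luciferase reporter in C3RL4 cells served as read-out. Cells received compounds together with 1 uM final retinol and incubated 6 hr at 37 C before detection reagent was added for 30 min at room temperature.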

[5] = qHTS assay to identify small molecule antagonists of the estrogen related receptor (ERR) signaling pathway (AID 1224819;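 note: luminescence from an ERR-driven luciferase reporter measured with One-Glo reagent; series mostly up to about 46 µM; nearly all actives have a fitted effect of over 50% in size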)
Outline: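 Compounds dissolved in DMSO were pin-transferred onto ERR cells that had been plated 6 h earlier, and cells were then incubated 18 h at 37 C; signal was luciferase luminescence via One-Glo.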

[6] = system: estrogen-related receptor alpha (ERRalpha) with PGC-1alpha coactivator, human; assay: qHTS assay to identify small molecule antagonists of the estrogen related receptor signaling pathway with the pleiotropic PPARgamma coactivator (PGC) (AID 1224821; calls by dose curve;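 note: series mostly up to about 46 µM; lower luminescence signal means antagonism of PGC/ERR signalling; nearly all actives have a fitted effect of over 50% in size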)
Outline: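 Quantitative HTS for antagonism: PGC/ERR cells received compounds after 6 h attachment and were incubated 18 h at 37 C, with luminescence (One-Glo) as the endpoint.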

[7] = qHTS assay to identify small molecule antagonists of the estrogen related receptor signaling pathway with the pleiotropic PPARgamma coactivator (PGC) cell viability counter screen (AID 1224822; note: potency is the fitted concentration of half-maximal effect;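 note: viability read after 17.5 h compound exposure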)
Outline: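 Seed PGC/ERR cells (2,000/well); incubate 6 h at 37 C/5% CO2; pin-transfer compounds in DMSO; incubate 17.5 h at 37 C; add CellTiter-Fluor; after 30 min read fluorescence.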

[8] = qHTS assay to identify small molecule agonists of the estrogen related receptor signaling pathway with the pleiotropic PPARgamma coactivator (PGC) (AID 1224823)
Outline: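 Cell-based luciferase assay in the NTP-supplied PGC/ERR line, 2,000 cells/well; 18 h compound exposure at 37 C, luminescence after One-Glo.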

[9] = qHTS assay to identify small molecule antagonists of the estrogen related receptor (ERR) signaling pathway from Tox21 library - cell viability counter screen (AID 1224834); note: nearly all actives have a fitted effect of over 30% in size; note: potency is the fitted concentration of half-maximal effect
Outline: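 Cytotoxicity of test substances is gauged in the same ERR cells used for the antagonist screen, after 17.5 h of compound treatment at 37 C, by CellTiter-Fluor fluorescence measured after 30 min.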

[10] = molecular target: Nuclear receptor subfamily 1 group I member 3 (Homo sapiens) (UniProt Q14994); assay: qHTS assay to identify small molecule antagonists of the constitutive androstane receptor (CAR) signaling pathway (AID 1224838); note: nearly all actives have a fitted effect of over 40% in size; note: potency is the fitted concentration of half-maximal effect
Nuclear receptor subfamily 1 group I member 3 (Homo sapiens), sequence (Q14994 whole entry, looked up): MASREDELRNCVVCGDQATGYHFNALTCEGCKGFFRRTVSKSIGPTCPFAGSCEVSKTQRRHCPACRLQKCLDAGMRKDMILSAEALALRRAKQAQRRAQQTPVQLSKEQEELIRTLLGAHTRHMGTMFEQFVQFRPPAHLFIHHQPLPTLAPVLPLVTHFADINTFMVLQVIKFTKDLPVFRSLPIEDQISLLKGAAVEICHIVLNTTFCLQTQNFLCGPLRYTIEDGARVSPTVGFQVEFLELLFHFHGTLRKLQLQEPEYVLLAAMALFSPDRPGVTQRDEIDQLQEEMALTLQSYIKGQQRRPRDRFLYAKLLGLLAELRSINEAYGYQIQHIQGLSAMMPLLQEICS
Outline: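 Compounds were titrated across 15 concentrations onto HepG2 cells double-stably expressing hCAR and a CYP2B6-2.2kb reporter, together with 50 nM CITCO (final). After 24 h at 37 C, luciferase activity was measured by luminescence.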

[11] = qHTS assay to identify small molecule antagonists of the estrogen related receptor signaling pathway with the pleiotropic PPARgamma coactivator (PGC) from Tox21 10K library (AID 1224841; call rule not given here; note: potency is the fitted concentration of half-maximal effect; for activity, negative = inhibition: series mostly up to about 92 µM)
Outline: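 Antagonism in this quantitative HTS is taken from loss of luciferase signal in PGC/ERR cells. Cells (2,000/well) are treated with compounds in DMSO after a 6 h settling period and read by One-Glo luminescence after 18 h.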

[12] = qHTS assay to identify small molecule agonists of the retinoic acid receptor (RAR) signaling pathway (AID 1159553); note: potency is the fitted concentration of half-maximal effect
Outline: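 Agonist activity was scored in C3RL4 cells bearing a retinoic acid response element luciferase construct. Cells were treated with compounds for 6 hr at 37 C, and luciferase signal was measured as luminescence.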

[13] = qHTS assay to identify small molecule agonists of the constitutive androstane receptor (CAR) signaling pathway - cell viability counter screen (AID 1224836); note: nearly all actives have a fitted effect of over 45% in size; note: potency is the fitted concentration of half-maximal effect
Outline: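 Viability read-out: CellTiter-Fluor fluorescence after 23 h compound exposure at 37 C/5% CO2 in double-stable HepG2-CYP2B6-hCAR cells, with PK11195 present at 0.75 uM final; compounds tested in 15-point titration.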

[14] = molecular target: Nuclear receptor subfamily 1 group I member 3 (Homo sapiens) (UniProt Q14994); assay: qHTS assay to identify small molecule agonists of the constitutive androstane receptor (CAR) signaling pathway (AID 1224839); note: nearly all actives have a fitted effect of over 15% in size; note: potency is the fitted concentration of half-maximal effect
Outline: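 Luminescence read-out (ONE-Glo, 30 min, room temperature) from double-stable HepG2-CYP2B6-hCAR cells exposed 24 h to 15-point compound series in presence of 0.75 uM PK11195 final.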

[15] = qHTS assay to identify small molecule antagonists of the estrogen related receptor signaling pathway with the pleiotropic PPARgamma coactivator (PGC) from Tox21 10K library - cell viability counter screen (AID 1224840; active = well fitted cell-killing curve with a large enough effect in the repeat runs, not every such curve was filed as active; note: nearly all actives have a fitted effect of over 40% in size; note: potency is the fitted concentration of half-maximal effect)
Outline: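 Step one, plate 2,000 PGC/ERR cells per well; step two, incubate 6 h at 37 C/5% CO2; step three, pin-transfer compounds; step four, incubate 17.5 h; step five, add CellTiter-Fluor and read fluorescence after 30 min.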

[16] = qHTS assay to identify small molecule antagonists of the constitutive androstane receptor (CAR) signaling pathway - cell viability counter screen (AID 1224837); note: nearly all actives have a fitted effect of over 45% in size; note: potency is the fitted concentration of half-maximal effect
Outline: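 Multiplexed cytotoxicity read-out for the CAR antagonist screen: double-stable HepG2-CYP2B6-hCAR cells co-treated with 50 nM CITCO (final) and compound over 15 concentrations, incubated 23 hr, then assessed by CellTiter-Fluor fluorescence.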

[17] = qHTS assay to identify small molecule agonists of the estrogen related receptor signaling pathway with the pleiotropic PPARgamma coactivator (PGC) from Tox21 10K library (AID 1224842); note: nearly all actives have a fitted effect of over 15% in size; note: potency is the fitted concentration of half-maximal effect
Outline: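 PGC/ERR reporter cells (NTP line) were seeded 2,000 per well, rested 6 h at 37 C/5% CO2, then pin-dosed with compounds in DMSO for 18 h at 37 C; luciferase read by One-Glo luminescence after 30 min at room temperature.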

[18] = molecular target: Luciferin 4-monooxygenase (Photinus pyralis) (UniProt P08659); assay: qHTS assay to identify small molecule inhibitors of firefly luciferase (AID 1224835); note: nearly all actives have a fitted effect of over 25% in size; note: potency is the fitted concentration of half-maximal effect
Luciferin 4-monooxygenase (Photinus pyralis), sequence (P08659 whole entry, looked up): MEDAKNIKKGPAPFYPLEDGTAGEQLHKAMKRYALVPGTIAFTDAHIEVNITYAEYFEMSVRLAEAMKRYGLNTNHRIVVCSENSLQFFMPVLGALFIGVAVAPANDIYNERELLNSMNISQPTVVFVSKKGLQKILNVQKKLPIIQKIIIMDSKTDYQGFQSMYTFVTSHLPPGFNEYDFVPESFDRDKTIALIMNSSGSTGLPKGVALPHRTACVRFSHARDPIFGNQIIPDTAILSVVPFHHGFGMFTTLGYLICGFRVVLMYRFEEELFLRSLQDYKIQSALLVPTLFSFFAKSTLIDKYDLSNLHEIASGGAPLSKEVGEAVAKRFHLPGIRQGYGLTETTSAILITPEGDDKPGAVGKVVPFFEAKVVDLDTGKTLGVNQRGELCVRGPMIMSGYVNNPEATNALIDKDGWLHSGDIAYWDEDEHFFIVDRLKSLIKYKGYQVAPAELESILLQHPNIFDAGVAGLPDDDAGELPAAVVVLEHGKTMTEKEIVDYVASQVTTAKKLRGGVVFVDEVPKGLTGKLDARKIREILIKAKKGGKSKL
Outline: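 Quantitative HTS format; KM concentrations of both substrates. Purified P. pyralis FLuc activity quantified from luminescence images.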

[19] = qHTS assay to identify small molecule antagonists of the estrogen related receptor (ERR) signaling pathway - cell viability counter screen (AID 1224818);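 note: series mostly up to about 46 µM; viability measured after 17.5 h of compound exposure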
Outline: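 Cells carrying the ERR pathway reporter were seeded and incubated for 6 hours before compound addition. After a 17.5-hour exposure at 37 C, live-cell protease activity was measured by CellTiter-Fluor fluorescence following 30 minutes of incubation.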

[20] = qHTS assay to identify small molecule agonists of the estrogen related receptor (ERR) signaling pathway (AID 1224820)
Outline: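 Quantitative HTS of the LOPAC library used NTP ERR reporter cells treated 18 h at 37 C. Signal is luminescence after One-Glo addition and a 30 min room-temperature incubation.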
% is set by controls: 0 for no effect and ±100 for the full control effect.

Nc1ccc(O)c([N+](=O)[O-])c1
active: Potency [1] 7.76 µM | Potency [9] 21.7 µM | Potency [10] 12.2 µM
inactive: Potency [2] | Potency [3] | Potency [4] | Potency [5] | outcome [6] | Potency [7] | outcome [8] | Potency [11]

O=CC(=O)c1ccccc1
inactive: Potency [2] | Potency [4] | Potency [12] | Potency [9] | Potency [13] | Potency [14] | Potency [15] | Potency [11]
active: Potency [10] 68.7 µM

COc1ccc2cc(S(=O)(=O)N[C@H](CC(=O)N[C@H](Cc3ccc(CN4[C@H](C)CCC[C@@H]4C)cc3)C(=O)N(C)C(C)C)c3ccc4c(c3)OCO4)ccc2c1
active: Potency [2] 2.32 µM | Potency [4] 51.6 µM | Potency [9] 51.6 µM | Potency [13] 23 µM | Potency [16] 25.8 µM | Potency [10] 41 µM | Potency [15] 29 µM
inactive: Potency [12] | Potency [14] | Potency [17]

CC/C(=C(\c1ccccc1)c1ccc(OCCN(C)C)cc1)c1ccccc1
active: Potency [2] 15.5 µM [middle of 5 runs] | Potency [3] 61.5 µM and 61.1 µM and 54.9 µM | Potency [4] 54.4 µM [middle of 5 runs] | Potency [7] 27.6 µM | Potency [9] 54.4 µM and 54.9 µM and 61.1 µM

C=C1CC[C@H](O)C/C1=C\C=C1/CCC[C@]2(C)[C@@H]([C@H](C)CCCC(C)C)CC[C@@H]12
active: Potency [2] 24.3 µM | Potency [9] 54 µM
inactive: Potency [3] | Potency [4] | Potency [13] | Potency [10] | Potency [14]

CCc1nc(N)nc(N)c1-c1ccc(Cl)cc1
active: Potency [10] 1.75 µM and 3.06 µM
inactive: Potency [1] | Potency [3] | Potency [13] | Potency [14] | Potency [15]

Nc1ccc2c(c1)CN1C(=O)c3ccccc3C1=N2
inactive: activity, negative = inhibition [4] -41% [at 19 µM] | activity, negative = inhibition [10] -44.6% [at 19 µM]
active: Potency [3] 14.6 µM | Potency [12] 0.366 µM | Potency [18] 0.213 µM | Potency [14] 0.184 µM

COc1ccc2c(c1)c(CC(=O)O)c(C)n2C(=O)c1ccc(Cl)cc1
30.8 µM (active) and inactive: Potency [11]
inactive: Potency [2] | Potency [3] | Potency [4] | Potency [12] | outcome [19] | Potency [5] | outcome [20] | outcome [6] | Potency [7] | outcome [8] | Potency [9] | Potency [13] | Potency [16] | Potency [10] | Potency [14] | Potency [17]

CCCCCCCCCCCC[N+](C)(C)Cc1ccccc1
inactive: Potency [18] | Potency [14]
active: Potency [2] 6.78 µM and 8.43 µM and 1.69 µM | Potency [3] 60 µM and 74.5 µM | Potency [9] 60 µM and 66.4 µM and 23.7 µM | Potency [13] 47.6 µM and 59.2 µM and 29.8 µM | Potency [10] 83.6 µM and 29.8 µM

NC(=O)n1c(O)c(C(=O)c2cccs2)c2cc(Cl)ccc21
inactive: Potency [3] | Potency [4] | Potency [12] | Potency [10]
active: Potency [9] 23.7 µM | Potency [18] 30.9 µM | Potency [14] 13.3 µM

C1CCC(C(CC2CCCCN2)C2CCCCC2)CC1 (configuration not stated)
active: Potency [2] 23.9 µM | Potency [3] 29.8 µM | Potency [4] 9.44 µM | Potency [9] 29.8 µM | Potency [15] 29.8 µM
inactive: Potency [18] | Potency [14] | Potency [17]

CN[C@H]1CC[C@@H](c2ccc(Cl)c(Cl)c2)c2ccccc21
active: Potency [4] 26.6 µM | Potency [9] 29.8 µM
inactive: Potency [3] | outcome [19] | Potency [5] | outcome [20] | outcome [6] | Potency [7] | Potency [18] | Potency [13] | Potency [16] | Potency [10] | Potency [14] | Potency [11]

O=C1OC2(c3ccccc31)c1cc(Br)c(O)c(Br)c1Oc1c2cc(Br)c(O)c1Br
inactive: Potency [2] | Potency [3] | Potency [4] | Potency [12] | Potency [10] | Potency [14]
active: Potency [9] 11 µM and 25 µM and 26.6 µM | Potency [18] 28.7 µM and 36.6 µM

C1=CC2C3C=CC(C3)C2C1 (configuration not stated)
inactive: Potency [2] | Potency [3] | Potency [12] | outcome [19] | Potency [5] | outcome [20] | outcome [6] | Potency [7] | outcome [8] | Potency [16] | Potency [14] | Potency [15] | Potency [17]
active: Potency [11] 60 µM

Cc1ncc([N+](=O)[O-])n1C
inactive: Potency [1] | Potency [2] | Potency [3] | Potency [9] | Potency [13] | Potency [10] | Potency [14] | Potency [15] | Potency [11] | Potency [17]

O=C1c2c(O)cccc2Cc2cccc(O)c21
inactive: Potency [1] | Potency [2] | Potency [3] | Potency [9] | Potency [13] | Potency [15]

COc1ccc(OC(F)(F)F)cc1CN[C@H]1CCCN[C@H]1c1ccccc1
active: Potency [9] 54.5 µM | Potency [13] 61.1 µM | Potency [16] 54.5 µM | Potency [10] 54.5 µM | Potency [15] 54.5 µM
inactive: Potency [3] | Potency [18] | Potency [14]

CCOc1ccc(NC(C)=O)cc1
inactive: Potency [1] | Potency [2] | Potency [3] | Potency [9] | Potency [13] | Potency [11] | Potency [17]

CC(=O)CC(c1ccccc1)c1c(O)c2ccccc2oc1=O (configuration not stated)
inactive: Potency [2] | Potency [3] | Potency [9] | Potency [13] | Potency [16] | Potency [15]

C/C=C/C=C/C(=O)O
inactive and 49 µM (active): Potency [1]
inactive: Potency [2] | Potency [3] | Potency [9] | Potency [13] | Potency [10] | Potency [14]

O=C(Nc1ncc([N+](=O)[O-])s1)c1cccs1
inactive: Potency [4] | Potency [10] | Potency [11]
active: Potency [2] 6.01 µM | Potency [3] 23.7 µM | Potency [12] 1.06 µM | Potency [9] 13.3 µM | Potency [18] 3.09 µM | Potency [14] 1.33 µM | Potency [17] 0.841 µM

Nc1ccc([N+](=O)[O-])cc1O
inactive: Potency [1] | Potency [12] | Potency [7] | Potency [10]
